Compound activity deposited in PubChem BioAssay by National Center for Advancing Translational Sciences (NCATS).
EPAC1 antagonist: EPAC1 (human) antagonism | 360,000 compounds, 0.14% hits | EPAC1 GEF assay, Rap1b-BODIPY-GDP exchange fluorescence | Potency, µM (highest dose often 115 µM), for the others: at the top dose activity change, negative = inhibition, hits mostly inhibitors | O95398;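 note: plate controls were vehicle for no effect and positive control for full effect; nearly all actives have a fitted effect of over 50% in size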
Target sequence (O95398 whole entry, looked up): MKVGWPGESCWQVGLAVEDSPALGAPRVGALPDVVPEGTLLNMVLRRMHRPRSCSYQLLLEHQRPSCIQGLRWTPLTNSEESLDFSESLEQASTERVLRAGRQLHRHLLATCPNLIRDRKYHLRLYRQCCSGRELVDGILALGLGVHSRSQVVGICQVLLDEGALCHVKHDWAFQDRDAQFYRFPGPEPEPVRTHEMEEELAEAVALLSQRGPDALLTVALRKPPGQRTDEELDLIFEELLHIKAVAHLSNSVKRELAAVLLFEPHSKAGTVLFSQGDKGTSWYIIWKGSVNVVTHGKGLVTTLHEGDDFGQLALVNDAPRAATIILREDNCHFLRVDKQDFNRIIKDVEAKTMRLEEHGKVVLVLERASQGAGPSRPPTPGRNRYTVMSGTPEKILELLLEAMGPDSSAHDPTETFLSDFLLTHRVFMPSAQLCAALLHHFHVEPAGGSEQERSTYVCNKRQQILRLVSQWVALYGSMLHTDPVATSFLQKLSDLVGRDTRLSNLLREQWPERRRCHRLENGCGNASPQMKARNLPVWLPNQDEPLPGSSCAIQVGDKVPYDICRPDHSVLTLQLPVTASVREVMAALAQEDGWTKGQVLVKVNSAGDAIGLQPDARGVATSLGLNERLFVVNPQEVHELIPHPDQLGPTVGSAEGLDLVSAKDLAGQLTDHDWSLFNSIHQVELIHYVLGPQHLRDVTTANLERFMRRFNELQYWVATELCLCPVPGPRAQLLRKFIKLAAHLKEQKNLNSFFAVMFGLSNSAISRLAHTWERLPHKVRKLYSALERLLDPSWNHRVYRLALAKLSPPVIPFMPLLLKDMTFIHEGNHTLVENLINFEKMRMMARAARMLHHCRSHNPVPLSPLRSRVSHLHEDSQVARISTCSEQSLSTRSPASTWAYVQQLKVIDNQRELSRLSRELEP
EPAC1 ag: activates human EPAC1 exchange factor. Potency, µM (highest dose often 154 µM), without a hit: top-dose activation, usual class: activators. EPAC1 agonist qHTS, biochemical assay; response scale: 100% = response to 6.5 mM cAMP. O95398. 360,000 compounds, 0.073% hits; note: nearly all actives have a fitted effect of over 60% in size
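Nucleotide exchange assay: 100 nM EPAC1 with 250 nM Rap1B loaded with BODIPY-GDP and 50 uM GDP, room temperature. Fluorescence (480/540 nm) read every 5 min for 30 min; signal change normalized to 6.5 mM cAMP as full agonist.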
EPAC2 ag: activates human EPAC2 exchange factor; Potency, µM (series often up to 154 µM), without a hit: at the highest dose activation, most hits filed as activators; Q8WZA2; 360,000 compounds, 0.079% hits; EPAC2 activation, biochemical qHTS; response scale: 100% = 6.5 mM cAMP response; AID 720711; note: nearly all actives have a fitted effect of over 50% in size
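Compounds were added across a concentration range to EPAC2 (100 nM), RAP1B-BODIPY-GDP (250 nM) and GDP (50 uM). After 5 min at room temperature, fluorescence was recorded at 5-min intervals for 30 min.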
EPAC2 antagonist: antagonists of human EPAC2; EPAC2 GEF exchange of Rap1B-BODIPY-GDP, fluorescence; 360,000 compounds, 0.18% hits; Potency, µM (titrated, usually from 114 µM), for inactives: at the top dose activity, negative = inhibition, hits mostly inhibitors; AID 720708; Q8WZA2; note: % is set by controls: 0 for no effect and ±100 for the full control effect; nearly all actives have a fitted effect of over 45% in size
USP1-UAF1 inh: USP1/UAF1 (human) deubiquitinase inhibition; 390,000 compounds, 0.23% hits; Potency, µM (top dose mostly 57.1 µM), without a hit: top-dose activity change, negative = inhibition, usual class: inhibitors; recombinant USP1/UAF1, Ub-Rhodamine cleavage fluorescence; O94782; note: % is set by controls: 0 for no effect and ±100 for the full control effect; nearly all actives have a fitted effect of over 60% in size
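USP1/UAF1 complex (1 nM) preincubated 15 min at room temperature with compound, then Ub-Rho substrate (150 nM final) added. Kinetic fluorescence at 480/540 nm over 6 reads at 60 s intervals; 50 mM HEPES pH 7.8, 0.5 mM EDTA, 0.1 mg/ml BSA, 1 mM TCEP, 0.01% Tween-20.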
The depositor's hits bear a star; ? = inconclusive; / = not tested or not shown. This is a sample that favours compounds with a hit; in the whole collection about 0.44% have one here. Calls come from the whole dose curve; as a rule, active = well fitted curve in the direction sought with a large enough effect; inconclusive = small, poorly fitted or top-dose-only effect, or another doubt; inactive = no such curve, though single readings can be large; an effect the other way counts as inactive or inconclusive. Potency is the fitted concentration of half-maximal effect.

SMILES | EPAC1 antagonist | EPAC1 ag | EPAC2 ag | EPAC2 antagonist | USP1-UAF1 inh
CCOc1ccc(N2C(=O)/C(=C/c3ccccc3)N=C2SC)cc1 | -15% | 8% | 4% | 1% | -15%
O=C1CCN2C=Nc3cccc4ccc1c2c34 | 297% | 63µM* | 89µM* | 284% | 28µM*
O=C(Cc1ccc(Cl)cc1)Nc1cccc(C(=O)Nc2ccccc2C(=O)O)c1 | 100µM* | -11% | 3% | -1% | -9%
O=c1[nH][nH]c(-c2ccccc2O)c1C(C[N+](=O)[O-])c1ccc(Br)cc1 (stereo not drawn) | 17% | -13% | -9% | 11µM* | -12%
CCOC(=O)c1c(CN(C)C)n(C)c2c(O)c(N=NC(N)=O)c3ccc(Br)cc3c12 | 3% | 2% | -1% | 0% | 35µM*
CCOc1cc(/C=C2\C(=N)N3N=C(S(C)(=O)=O)SC3=NC2=O)ccc1OCCOc1cccc(OC)c1 | 50µM* | 2% | -7% | -21% | ?
O=C(CC1C(=O)OCCN1Cc1ccccc1)Nc1cccc(Cl)c1 (stereo not drawn) | / | / | / | / | -9%
Cc1nn(C)c(C)c1N1C(=O)c2cccc3c(Br)ccc(c23)C1=O | 2% | -4% | -1% | ? | -11%
O=c1ccc2[n+]([O-])c3ccc(O)cc3oc-2c1 | -7% | 9% | 2% | 1% | -21%
C[C@@H]1CC=C[C@@H]2[C@H]1C(=O)N(Cc1ccccc1)[C@H]2c1ccccc1Br | -25% | -16% | 8% | 25µM* | -11%
N#CC(C#N)=Cc1cccn1-c1ccc(C(=O)O)cc1 | -25% | -1% | 6% | 6% | -14%
O=C(O)c1cccc(S(=O)(=O)Nc2ccccc2-c2ccccc2)c1 | -10% | -20% | -7% | 7% | -16%
N=C1CCC(=N)c2c1c(O)c1ccccc1c2O | ? | 18% | 29% | 27% | 25µM*
O=C(c1ccco1)N1N=C2CCCCCC2C1(O)C(F)(F)F (stereo not drawn) | 6% | 9% | 3% | 79µM* | -29%
O=C(O)c1ccc(/C=N/Nc2ccc(S(=O)(=O)N3CCCC3)cc2[N+](=O)[O-])cc1 | 3% | 10% | 11% | 3% | -9%
N#Cc1c(-c2cccs2)nc(SCc2ccc(Cl)cc2)[nH]c1=O | 89µM* | -3% | -9% | 50µM* | ?
NC(=O)C1CCN(c2ccc3c(c2)S(=O)(=O)c2ccccc2C3=O)CC1 | 9% | 2% | -49% | 2% | ?
COC1=CC(=O)c2nc(Cl)ccc2C1=O | ? | -23% | 28% | ? | /
CCOC1=C2[C@@H](CN(S(=O)(=O)c3ccc(C)cc3)[C@H]2c2ccccc2F)[C@H]2C(=O)NC(=O)[C@H]2C1 | 9% | -14% | 4% | ? | /
CC(=O)Nc1ccc(S(=O)(=O)/N=C2\C(=O)c3ccccc3C([O-])=C2n2cc[n+](-c3ccccn3)c2)cc1 | 14% | -7% | 2% | 1% | 25µM*
CC(=O)NC(c1ccc(C)cc1)c1cc(Cl)c2cccnc2c1O (stereo not drawn) | -9% | -2% | 8% | 40µM* | -19%
COc1ccc(OC)c(/C=C2\SC(=S)N(NS(=O)(=O)c3ccc(C)cc3)C2=O)c1 | 56µM* | 9% | 9% | ? | ?
Cc1ccc[n+](-c2nc([O-])sc2C=O)c1 | 36% | ? | ? | 45% | 28µM*
CCC(=C(c1ccc(OC)cc1)c1ccc(OC)cc1)c1cn(CC(O)CN(CCO)CCO)c2ccccc12 (stereo not drawn) | -6% | 2% | 3% | 14µM* | -21%
O=C(N/N=C/c1ccc(Cl)cc1Cl)c1ccncc1 | -24% | 16% | 4% | -5% | -21%
SMILES | EPAC1 antagonist | EPAC1 ag | EPAC2 ag | EPAC2 antagonist | USP1-UAF1 inh
CCOC(=O)c1c(NC(=O)c2cc(OCC)c(OCC)c(OCC)c2)sc2c1CCCCC2 | / | / | / | / | -18%
O=c1cc(CSc2nc3ccccc3c(=O)[nH]2)c2ccc(O)cc2o1 | 50µM* | -23% | 5% | -16% | -14%
CC(C)(C)C(=O)/C=c1\s/c(=C\c2ccc(-c3ccc([N+](=O)[O-])cc3)o2)c(=O)n1CC(=O)NC(N)=O | 19% | -8% | 8% | 28% | 7.9µM*
CSc1ncnc2c1ncn2CCCN1CCN(c2ccccn2)CC1 | -26% | -1% | 4% | -8% | -1%
Cc1cc(C)n(-c2ccc(C(=O)Nc3ccc(C)c(S(=O)(=O)N4CCOCC4)c3)cc2)n1 | 2% | 6% | 11% | 3% | -18%
N#CC(C(=O)NCCc1ccccc1)c1nc2ccccc2nc1N1CCOCC1 (stereo not drawn) | 43% | 16% | 12% | ? | 10%
CNC(=O)c1oc(-c2ccccc2)nc1C | -28% | 7% | 2% | -3% | -7%
O=C(Nc1ccc(F)c(Cl)c1)C1CC2CCC1C2 (stereo not drawn) | -10% | 13% | 10% | -10% | -10%
COc1ccc(NC(=O)C2CCC(N3C(=O)C4C5C=CC(C5)C4C3=O)CC2)cc1 (stereo not drawn) | 7% | -1% | -3% | 14% | -15%
CCN(CC)c1ccc(/C=C2/C(=O)c3ccc(C(=O)O)cc3C2=O)cc1 | ? | 6% | 9% | ? | 13µM*
CCN(C(=O)COC(=O)c1nc(Cl)ccc1Cl)c1c(N)n(Cc2ccccc2)c(=O)[nH]c1=O | ? | 13% | 5% | -2% | -18%
CCC(C)C(NC(=O)OC(C)(C)C)C(=O)NC(C)C(N)=O (stereo not drawn) | -8% | -6% | 9% | 20% | -21%
COc1cc(/C=C2\SC(=S)N(CCC(=O)N3CCCCC3)C2=O)cc(OC)c1OC | ? | 12% | 9% | 3% | -16%
CC(C)(C)c1c(Cl)c(O)c(-c2ccccc2)c(=O)n1-c1ccccc1 | 79µM* | -4% | 0% | -6% | -7%
O=C(O)c1ccc2c(c1)C(=O)N(C(Cc1ccccc1)C(=O)O)C2=O (stereo not drawn) | 3% | 0% | -4% | 2% | -9%
CCNC(=O)C1CCN(S(=O)(=O)c2ccc3c(c2)CCCN3C(C)=O)CC1 | / | / | / | / | -9%
CCOc1ccc(N2CC(C(=O)Nc3cccc(S(=O)(=O)N4CCCCC4)c3)CC2=O)cc1 (stereo not drawn) | ? | 4% | 3% | -1% | -11%
COc1ccc(C2CC(c3cccs3)=NN2c2ccc(C=O)cc2)cc1 (stereo not drawn) | 109% | 89µM* | 14% | 22% | ?
COc1cccc(-c2ccc(C#N)c(OC(=O)c3ccc(Cl)cc3)n2)c1 | 11% | 4% | 6.3µM* | 10% | 0%
CN1C(=O)/C(=C\c2ccc(N(C)C)cc2)OC1=S | 23% | 89µM* | -5% | 3% | ?
CCOc1ccc(/C=C/C(=O)c2c(O)c3ccccc3oc2=O)cc1 | 43% | 100µM* | 11% | 1% | -17%
Cc1ccc(/C=C2\Oc3cc(OCC(=O)NN)ccc3C2=O)o1 | -4% | 4% | 0% | 7% | -25%
O=C1CC(c2ccccc2)Cc2[nH]c(=O)c(-c3nc(-c4cccc(Cl)c4)cs3)cc21 (stereo not drawn) | / | / | / | / | -22%
Oc1ccc(Cl)cc1CNc1cccc2cccnc12 | -16% | -16% | 10% | 56µM* | -27%
